From the supplement of paper PMC6555819

Columns and labels:
Test in all cases: PBM binding z-score (relative to random genomic background probes); higher = stronger binding; sequences stand for … in GC…GCGATTGACAGCGTAGAATGAAGG
[1] = system: FXR:RXRa (NR concentration 270 nM, RXRa partner concentration 90 nM)
Outline: (§1)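 Binding z-scores take random background probes as their reference. They come from custom Agilent 4×180K protein-binding microarrays incubated 1 h with ligand-free nuclear receptor dimers, with antibodies against each partner (one per run) detecting binding. Scanned fluorescence was regression-normalized.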

[2] = system: LXRa:RXRa (NR concentration 270 nM, RXRa partner concentration 90 nM)
Outline: as §1

[3] = system: LXRa homodimer (NR concentration 270 nM)
Outline: as §1

[4] = system: LXRb:RXRa (NR concentration 270 nM, RXRa partner concentration 90 nM)
Outline: as §1

[5] = system: LXRb homodimer (NR concentration 270 nM)
Outline: as §1

[6] = system: PPARa:RXRa (NR concentration 270 nM, RXRa partner concentration 90 nM)
Outline: as §1

[7] = system: PPARg:RXRa (NR concentration 180 nM, RXRa partner concentration 90 nM)
Outline: as §1

[8] = system: PPARg:RXRa 270nM:90nM, anti-RXR (NR concentration 270 nM, RXRa partner concentration 90 nM)
Outline: as §1

[9] = system: PPARg:RXRa 30nM:10nM, anti-RXR (NR concentration 30 nM, RXRa partner concentration 10 nM)
Outline: as §1

[10] = system: PPARg:RXRa 90nM:30nM, anti-RXR (NR concentration 90 nM, RXRa partner concentration 30 nM)
Outline: as §1

Sequence	PBM binding z-score [1]	PBM binding z-score [2]	PBM binding z-score [3]	PBM binding z-score [4]	PBM binding z-score [5]	PBM binding z-score [6]	PBM binding z-score [7]	PBM binding z-score [8]	PBM binding z-score [9]	PBM binding z-score [10]
CAAACTAGGTCACGAAAGGTCATAGTCGAATGAC	7.43	7.78	7.34	6.95	2.21	6.37	10.5	8.43	7.64	8.8
TCGTGTAGATCAAAGGTTAAGAAAGCCGAAGCCT	1.91	1.98	0.381	1.83	0.049	3.91	5.73	6.47	5.88	6.62
ATCGAAAGGGCGAAGGTGAGTATACCCACCCGAA	0.199	0.432	-0.538	0.0351	-0.165	1.72	1.93	2.33	0.766	1.93
CAAACTCGGTCACAGAGGTCAAAGTCCGTGCGTA	5.99	6.29	7.24	5.29	2.04	5.72	5.27	6.24	3.25	5.58
TCGAGCAGGCCAGAGGGTCACTCAAGAGGTACGG	0.628	0.741	-0.581	1.11	-1.33	2.24	1.04	1.6	0.223	1.31
CTCGAAAGATCGGTTGAGGTGAGTATACGGATAA	0.238	-0.622	-0.531	-0.146	-0.43	0.0167	-0.0366	-0.226	-0.244	-0.262
TAGCCTAGGTCAGTTCGGGCCAGTATACGCTATA	1.39	0.745	-0.272	0.551	-0.0472	1.22	0.33	0.647	-0.293	0.114
CTCGAAAGGTCGGTTGAGGTGAGTGTACGGATAA	2.54	2.08	-0.0781	1.51	-0.0633	2.67	0.33	1.27	0.405	0.48
ATCGATAGGTCGAAGGTGAGTATACCCACCCGAA	0.952	0.85	-0.301	0.557	-0.268	2.9	4.53	5.41	3.58	5.43
TCTTGTAGATCATCAGGTTAAGAAAGCTGGCCAA	0.48	0.703	0.27	0.642	-0.0532	0.993	-0.352	1.6	2.71	1.98
GCTCGGAGGACAAGGTCTGAGCTTTGTCCGTAGA	-0.67	-0.493	-0.867	-0.602	-1.01	-0.36	-1.05	-0.462	-1.11	-1
CCGACTGGGGCAAGGATACCATAACGCACAGCCA	-0.419	-0.243	-0.0407	-0.588	-1.01	0.158	1.6	1.16	-0.149	0.515
TCTAGTTGGTCACGGAGGTCACACAAGACGGGTA	3.16	3.39	2.41	3.46	0.597	3.99	3.49	4.05	3.51	3.75
ACATGTAGGTTAGCTGGGGTCATTCAGACTAGGC	5.12	5.55	2.93	4.9	1.56	4.85	4.21	4.58	1.87	3.39
ACTATTAGTTGTGACGAGGGCAACCGATAGGTTG	-0.101	-0.0626	-0.0175	-0.0591	-0.181	0.388	0.623	0.256	-0.152	0.259
CCTTACGGGTCACTCCAGGGTATAGCATCGGAGT	4.69	6.8	0.368	3.85	-0.114	4.27	3.23	3.68	1.19	2.52
ACAACGAGGGCACGCTGAGTTGATAGCAGAGTAG	0.762	0.503	-0.519	0.00813	-0.476	1.58	1.65	1.19	0.248	0.944
CTTACTGGGCCATTCAGAGGTCATTGATCATATG	3.23	4.72	6.7	4.11	0.985	4.48	4.03	4.43	2.21	3.71
CCTAGTTGGTCGGGAGGTCACACACCGGATATGA	3.79	3.32	2.67	3.48	1.04	3.89	2.12	2.73	0.776	2.07
TATACAGGGTCAAACGCCAGAGTACGAATGTCGA	7.58	6.35	3.43	5.2	3.15	6.3	7.33	6.79	3.84	5.94
GATACAGGGTCAAGGCCAGAGTCCGCGTATTGAT	6.15	4.03	-0.217	3.58	0.0048	5.35	5.26	5.31	1.52	3.89
CCTAGTAGGTCAAGGTCACACACGCTATAGGTAC	6.32	5.5	2.71	4.64	1.12	5.98	9.25	7.51	5.53	7.55
TGAATGAGGTTATAAGATCACGGAACGTTGCAAA	1.72	1.49	-0.0904	1.48	-0.205	3.21	2.15	2.44	1.12	2.05
TCTTGTAGATCAAGCAGCTTAAGAAAGCCTGAGT	-0.352	-0.169	-0.373	-0.0264	-0.791	0.29	-0.61	1.03	2.17	1.5
CGAACTAGGTCATTGACAGGACAGTTAATAGTAA	4.35	3.12	0.774	2.36	0.0885	4.66	7.39	6.51	3.39	5.59

Sequence	PBM binding z-score [1]	PBM binding z-score [2]	PBM binding z-score [3]	PBM binding z-score [4]	PBM binding z-score [5]	PBM binding z-score [6]	PBM binding z-score [7]	PBM binding z-score [8]	PBM binding z-score [9]	PBM binding z-score [10]
GCTTACGGGTCAAAGCTTATAGCATGAATAGAAT	6.25	3.79	-0.13	3.78	0.156	5.7	4.76	5.32	2.66	4.08
CAAACGAGGGCATGAGTTGATAGCAAATGCCGAT	0.718	0.454	-0.447	0.313	-0.289	1.86	1.7	1.88	0.402	1.12
CCGACTGGGGCTGAAAGGTTACCATACCATCCGG	0.294	0.581	-0.00145	0.846	-1.11	1.76	0.998	1.93	0.223	1.31
AATACAGGGTCACTAGGCCAGAGAAGGTACGAAT	5.79	5.03	1.01	3.99	0.795	5.85	7.78	6.43	3.11	5.35
CTCGAAAGGTCGGTTGAGGTTAGTATACGGATAA	3.06	2.88	0.205	1.97	0.0146	2.81	0.316	1.21	0.186	0.845
GCTGCTAAGTCAACTGATGGTCAGCTAAAGCTCG	-0.765	-0.562	-0.539	-0.754	-1.04	-0.555	-0.342	-0.538	-0.793	-0.507
ATCGAAAGGTCGTGGGGTGAGTATACAGAAAGGC	6.2	4.88	0.955	4.76	2.35	5.78	5.25	5.38	2.16	3.9
TCTTGTAGATCAAGCAGGTTAAGGAAGCCTGAGT	0.133	0.211	-0.315	0.139	-0.226	0.674	-0.544	1.08	2.6	1.8
ATCTCTAGGTGAGACTCAGTTCAGTGAAGAACGC	0.247	0.206	0.00794	0.271	0.0417	0.953	0.798	0.846	0.146	0.412
CGTCCAAGATCAGCAGGTCAGTGAAAGCGACGTG	0.239	0.32	0.0834	0.195	-0.306	0.671	0.0765	0.227	-0.568	-0.405
CGTCCAAGGTCAGAGAGGTCAGTTAATGCCGAGT	6.19	5.39	3.93	4.99	0.784	4.72	3.34	4.09	0.894	2.9
ATCGAAAGGCCGTGAGGTGAGTATACAGAAAGGC	0.424	0.135	-0.0346	-0.0132	-0.426	0.369	0.827	0.177	0.199	-0.0286
CGTCCAACGTCATAGGAGGTCAGTGAAGACAGAT	1.79	2.71	0.999	1.63	-0.234	2.09	0.683	0.77	0.184	0.231
TCGTATAGGTAAATGCTAGGTGAAAGTCCGATCT	0.843	0.876	0.236	0.653	0.0986	0.931	0.156	1.84	3.04	2.54
TCTTGTAGATCAACTGGAGGTTAAGAAAGATCGA	0.425	1.71	1.03	1.22	-0.276	1.53	-0.287	1.31	2.76	1.89
ATACCAAGGTGCTCGTGAGGTCGTTGATACTAAC	0.689	0.535	0.19	0.834	-0.238	0.836	0.126	-0.218	-0.413	-0.131
ATCGAAAAGTCGAGGTGAGTATAGAGAAAGGGAA	0.304	0.67	-0.216	-0.238	-0.0548	0.326	0.344	-0.139	0.203	-0.312
CCTAGCAGGCCAATCTGGGTGACTCAAGGCTTGA	-0.438	-0.53	-0.891	-0.476	-0.85	1.26	0.507	0.524	-0.938	-0.00968
TGAATGAGGTTCTAAGATCAGGGAACGTTGCAAA	-0.725	-0.693	-0.989	-0.763	-0.398	-0.344	-0.0951	-0.03	-0.103	0.161
AGAATGAGGTTATGCGTAGATCAGGGAAGAAAGT	1.66	1.51	-0.231	1.31	-0.169	3.1	1.44	2	0.664	1.12
GATACAGGGTCAGTTAGAGGCCAGAGTATGGAAA	4.02	2.54	0.247	2.39	0.0768	3.64	2.24	2.27	0.448	1.45
AGAATGACGTTATACGTAGATCAGGGAAGAAAGT	-0.751	-0.685	-0.265	-0.753	-0.294	-0.611	0.583	-0.509	-0.197	-0.37
TAGCCTAGGCCATTGGGCCAGTATAGTACGCATC	-0.681	-0.881	-0.612	-0.883	-1.27	-1.09	0.237	-0.512	-0.597	-0.438
CCGACTGGGGCAGAAAGGTTACCACACCATCCGG	0.286	0.428	0.0458	0.833	-1.17	2.21	1.74	2.66	0.555	2.13
